# Luc counter: blocks Kinase-Glo luciferase, a counter-screen artifact; Q27757; Kinase-Glo luciferase, ATP luminescence, 8 min; Potency, µM (top dose mostly 38.3 µM), inactives show at the top dose activity change, negative = inhibition, most hits filed as inhibitors; 0.28% of 200,000 active; AID 1379; note: % is set by controls: 0 for no effect and ±100 for the full control effect; nearly all actives have a fitted effect of over 60% in size
#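 Compound is pinned into ATP-containing buffer (10 uM ATP, imidazole pH 7.2, 7 mM MgCl2). Kinase-Glo luciferase reagent is then added. Light output is recorded following an 8-min room-temperature incubation.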
# NPC1 prom act: activators of NPC1 promoter. Huh7 NPC1 promoter luciferase reporter, 24 h. Potency, µM (doses to about 9.22 µM), for the others: at the highest dose activation, actives largely listed as activators. 2.4% of 320,000 active; note: % of control where 0% means no effect; nearly all actives have a fitted effect of over 60% in size
#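 Luminescence from an NPC1 promoter-driven luciferase reporter in stably transfected Huh7 cells was measured after 24 h compound treatment at 37 °C, followed by 10 min ambient incubation with luciferase detection reagent.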
# Rab9 promoter act: activates the Rab9 promoter. Huh7 Rab9 promoter-luciferase reporter, luminescence, 24 h. Potency, µM (highest dose often 9.22 µM), for inactives: at the top dose activation, negative = inhibition, actives largely listed as activators. 2.8% of 320,000 active. AID 485297; note: % of control where 0% means no effect; nearly all actives have a fitted effect of over 60% in size
#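 Luciferase signal after 10 min detection reagent at ambient indicates Rab9 promoter upregulation; stably transfected Huh7 cells were treated 24 h with compound in DMSO at 37 °C, 5% CO2.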
# SMN2 splice up: increases expression of the SMN2 splice variant | HEK293 SMN2-luciferase splicing reporter, luminescence, 30-36 h | Potency, µM (doses to about 46.1 µM), for the others: at the highest dose activity change, positive = activation, actives largely listed as activators | 2.8% of 210,000 active | AID 1458; note: % of control where 0% means no effect; nearly all actives have a fitted effect of over 55% in size
#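 qHTS luciferase splicing reporter: luminescence rises when SMN2 exon 7 is included in transfected HEK293 cells. Compound exposure lasted 30-36 h at 37C, with 4.5 mM final sodium butyrate as control, followed by a ONE-Glo read.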
# ELG1 genotox: induces genotoxicity in HEK293T cells with luciferase-tagged ELG1; HEK293T ELG1-luciferase reporter, luminescence, 16 h; Potency, µM (highest dose often 46 µM), for the others: top-dose activity change, positive = activation, most hits filed as activators; 1.3% of 330,000 active; note: % of control where 0% means no effect; nearly all actives have a fitted effect of over 60% in size
#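 16 hr compound incubation (37 °C, 5% CO2) of HEK293T cells carrying luciferase-tagged ELG1; luciferase then measured by ONE-Glo luminescence after 30 min at RT.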
# FLuc modulator: counter-screen for miR-21 project: firefly luciferase inhibitors or activators | purified FLuc, Km substrates, luminescence inhibition | Potency, µM (titrated, usually from 57.5 µM), inactives show at the highest dose activity change, negative = inhibition, hits mostly inhibitors | 6.9% of 360,000 active | AID 588342;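 note: plate controls were vehicle for no effect and reference inhibitor for full effect; nearly all actives have a fitted effect of over 55% in size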
# Target sequence (P08659 whole entry, looked up): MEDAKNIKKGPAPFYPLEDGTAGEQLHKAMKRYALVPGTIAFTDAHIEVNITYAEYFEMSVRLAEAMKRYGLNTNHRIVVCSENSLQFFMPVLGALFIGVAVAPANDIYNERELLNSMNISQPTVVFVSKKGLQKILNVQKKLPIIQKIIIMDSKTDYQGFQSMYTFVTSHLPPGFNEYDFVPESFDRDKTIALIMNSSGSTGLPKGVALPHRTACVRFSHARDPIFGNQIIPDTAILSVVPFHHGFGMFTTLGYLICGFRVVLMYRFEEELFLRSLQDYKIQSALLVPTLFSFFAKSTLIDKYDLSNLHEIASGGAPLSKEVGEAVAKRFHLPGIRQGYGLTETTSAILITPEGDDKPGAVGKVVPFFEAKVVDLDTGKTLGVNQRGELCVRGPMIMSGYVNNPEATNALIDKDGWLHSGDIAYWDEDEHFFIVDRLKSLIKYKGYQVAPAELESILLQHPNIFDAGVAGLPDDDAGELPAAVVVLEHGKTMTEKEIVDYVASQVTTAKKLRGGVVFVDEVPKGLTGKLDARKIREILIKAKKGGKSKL
#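 Biochemical qHTS of compounds, final roughly 60 µM downward over six points, against 10 nM purified firefly luciferase using Km concentrations of substrates (10 uM D-luciferin, 10 uM ATP) in Tris acetate pH 7.5 buffer; luminescence output.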
# Numbers without * were called inactive; ? = inconclusive; . = no result given; [ ] = remark or other dose. Shown are actives, neighbours in structure and some others; about 7.4% of the full set was active somewhere. Calls come from the whole dose curve; as a rule, active = well fitted curve in the direction sought with a large enough effect; inconclusive = small, poorly fitted or top-dose-only effect, or another doubt; inactive = no such curve, though single readings can be large; an effect the other way counts as inactive or inconclusive. Potency is the fitted concentration of half-maximal effect.
SMILES,Luc counter,NPC1 prom act,Rab9 promoter act,SMN2 splice up,ELG1 genotox,FLuc modulator
O=C(c1cc(-c2ccccc2)on1)N1CCN(Cc2ccc3c(c2)OCO3)CC1,-2%,-2%,-1%,-16%,-5%,-12%
O=S(=O)(CCC(F)=C(F)F)c1nnnn1C1CCCCC1,0%,.,.,7%,.,.
CC(C)CNC(=S)NC(=O)c1ccc(F)cc1,2%,22%,17%,?,?,30µM*
COc1ccc(-c2nnc(N(C)C(=O)c3ccno3)s2)cc1,-2%,?,3.2µM*,11µM*,?,11µM*
COCCCn1c(SCc2ccccc2F)nc2c(sc3ccccc32)c1=O,.,.,.,.,.,4%
O=C(Nc1ccc(Cl)cc1)Nc1ccccc1C(=O)NCc1ccco1,-21%,5%,7%,13%,18%,19µM*
COc1ccc(OC(=O)c2cnn(-c3ccccc3)c2C)cc1,-6%,3.2µM*,3.2µM*,?,?,4.8µM*
Cc1nc(-c2coc3cc(O)c(C)cc3c2=O)cs1,?,?,?,25µM*,?,0.95µM*
COc1cc(NC(=O)CSc2nc(-c3ccccc3)no2)cc(OC)c1,.,.,.,.,.,1%
Cc1ccccc1-n1c(SCC(=O)Nc2ccc(Cl)cc2Cl)nc(O)cc1=O,.,.,.,-2%,.,?
COc1ccc(Cl)cc1C(=O)O/N=C(\N)c1ccncc1,.,27%,20%,.,7%,-4%
O=C(Nc1nc2n(n1)C(c1ccc(Cl)cc1)C=C(c1ccccc1)N2)c1ccco1 (stereo not given),.,.,.,.,.,-5%
COc1cc(OC)cc(C(=O)Nc2nc3ccccc3[nH]2)c1,-9%,21%,?,?,?,11µM*
O=C(CNC(=O)c1ccc(Cl)cc1Cl)OCC(=O)c1ccc2c(c1)OCCO2,-1%,2%,10%,-12%,-2%,17µM*
O=C(NC12CC3CC(CC(C3)C1)C2)c1ccc(Br)o1,.,-2%,-2%,.,-12%,17µM*
O=C(CSc1ncccc1-c1nc2ccccc2[nH]1)N1CCCCC1,-5%,10%,12%,5%,15%,17µM*
CCc1ccc(-c2cc(C)no2)cc1S(=O)(=O)NCc1ccc(OC)cc1,.,.,.,.,.,-1%
O=C(CSc1nnc(CNC(=O)c2cccc(F)c2)n1-c1ccccc1)Nc1ccccc1F,.,.,.,?,.,-1%
Cc1ccc2c(CC(=O)Nc3c(C(=O)Nc4cccc(Cl)c4)oc4ccccc34)coc2c1C,.,.,.,.,.,0%
O=C(Nc1nc(-c2ccccc2)cs1)C1CCCO1 (stereo not given),1%,?,26%,?,?,24µM*
Cc1ccc(C(=O)Nc2ccc3c(c2)OCO3)cc1S(=O)(=O)N1CCOCC1,.,?,29%,.,0%,?
Cc1ccnc(NC(=O)COc2ccccc2[N+](=O)[O-])c1,-29%,2.2µM*,?,5µM*,?,1.7µM*
CN(C)S(=O)(=O)c1ccc2c(c1)N(CC(=O)N1CCN(c3ccccc3F)CC1)CCS2,.,.,.,.,.,-7%
O=C(O)c1cccc(Nc2ncnc3ccccc23)c1,-4%,0%,16%,18%,1%,19µM*
CNC(=O)/C(=C\c1cccc(Oc2ccccc2)c1)NC(=O)c1ccccc1,-5%,-4%,-4%,-16%,0%,5%
SMILES,Luc counter,NPC1 prom act,Rab9 promoter act,SMN2 splice up,ELG1 genotox,FLuc modulator
CN(C)S(=O)(=O)NCCNc1ccc(C(F)(F)F)cc1[N+](=O)[O-],1%,-4%,2%,6%,3%,19µM*
CCCc1ccc(-c2csc(NC(=O)C3=COCCO3)n2)cc1,.,1.1µM*,1.3µM*,.,11%,.
Cc1ccc(OCCN2C(=O)C(=O)c3cc(C)ccc32)cc1,0%,-11%,-12%,-36%,?,15µM*
CC1=C(C(=O)Nc2cc(C)cc(C)c2)C2(CCCCC2)OC1=O,.,.,.,4%,.,-5%
O=C(O)c1cc(-c2ccc3c(c2)OCO3)nc2ccccc12,-17%,9%,-7%,14%,4%,8.5µM*
COc1ccc(CNC(=O)Cn2c(=O)oc3cc(S(=O)(=O)N4CCCCCC4)ccc32)cc1,.,.,.,.,.,-11%
Cc1ccc2[nH]cc(CCNC(=O)Nc3ccccc3)c2c1,-2%,1%,-3%,-36%,-3%,0%
COc1cccc(N=Nc2ccc3cccnc3c2O)c1,.,20%,11%,.,16µM*,8.5µM*
O=C(Nc1noc2ccccc12)c1c(F)cccc1F,.,.,.,22µM*,.,7.6µM*
O=C(Nc1cccc(-c2cn3cccnc3n2)c1)c1ccc2c(c1)OCO2,-3%,25%,17%,-11%,0%,12µM*
COc1ccc(C(=O)COC(=O)c2cccnc2Cl)c(OC)c1,-5%,21%,2.2µM*,-1%,21µM*,11µM*
COc1ccc(NS(=O)(=O)c2cc(NC(=O)c3ccccc3)ccc2N2CCOCC2)cc1,.,.,.,.,0%,.
O/N=C/c1ccccc1OCc1ccc(Cl)cc1,0%,?,?,-6%,15%,17µM*
Cn1c(-c2ccc(Cl)nc2)nc2ccccc21,.,3%,0%[1.84 µM],.,11%,?
Cc1ccc(-n2ncc3c(=O)n(CC(N)=O)cnc32)cc1C,.,8%,11%,.,6%,-19%
COc1ccc2nc3c(cc2c1)Cc1ccccc1-3,13µM*,.,.,0.5µM*,.,.
NS(=O)(=O)c1cccc(NC(=O)COC(=O)CNC(=O)c2ccc(-c3ccccc3)cc2)c1,.,5%,0%,.,-1%,6.7µM*
Cc1cccc(NC(=O)c2cccnc2)c1C,.,3%,-4%,.,2%,5%
Cc1cccc(NC(=O)/C(C#N)=C/c2ccc(F)cc2)n1,.,2%,0%,.,-8%,5.4µM*
N/C(=N\OC(=O)c1cccc(Br)c1)c1ccccn1,.,3.5µM*,4µM*,.,?,0.43µM*
NC(=O)c1ccc(NC(=O)c2cccc(Oc3ccccc3)c2)cc1,1%,-1%,-7%,-7%,10%,5%
CCOC(=O)c1sc(=NC(=O)c2c(F)cccc2F)n(C)c1C,.,23%,?,.,?,-22%
COc1ccc(NC(=O)C2(S(=O)(=O)c3ccc(C)cc3)CC2)c(OC)c1,.,.,.,-12%,.,-4%
Cc1ccc(NC(=O)CNC(=O)c2ccc3c(c2)OCO3)nc1,.,9%,2%,.,0%,-2%
O=C(Nc1ccc(N2CCN(C(=O)c3cccs3)CC2)cc1)c1cccc(F)c1,.,-3%,3%,.,-11%,-6%
O=C(N/N=C/c1ccco1)c1cc(-c2ccccc2)nc2ccccc12,.,13%,0%,.,-4%,21µM*

# Source: PubChem (National Center for Advancing Translational Sciences (NCATS))
